{"source": "PubChem BioAssay (NCATS)", "note": "Results filed as inconclusive are left out. A call without a number means that no potency is given here. The source made the active and inactive calls. Calls come from the whole dose curve; as a rule, active = well fitted cell-killing curve with a large enough effect; inconclusive = small, poorly fitted or top-dose-only effect, or effect the other way; inactive = flat fitted curve, though single readings scatter.", "data": [{"tested_on": "Es-2", "assay": "Primary qHTS to identify gynecologic anti-cancer compounds using libraries of approved drugs and bioactive compounds (AID 1345084); note: nearly all actives have a fitted effect of over 55% in size", "conditions": "Gynecologic cancer cell panel viability, ATPlite luminescence, 48 h; series mostly up to 57.5 µM", "how_it_was_run": "(§1)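 Cells, 1,000 per well, plated 16 h, then exposed 48 h at 37 C to compounds. Viability by ATPlite luminescence after 15 min at room temperature.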", "values": [{"smiles": "COc1cc(C)c(C(=O)O[C@@H]2[C@H](O)[C@@H](CO)O[C@H]2n2ccc(=O)[nH]c2=O)c(OC)c1", "Potency": "inactive"}, {"smiles": "C=C(CCO)C(=O)OCC1OCC(OC(=O)C(=C)CCO[C@@H]2O[C@H](CO)[C@@H](O)[C@H](O)[C@H]2O)C(O)C1O", "note": "(stereo partly specified)", "Potency": "inactive"}, {"smiles": "COc1ccc(/C=C/C(=O)N2CCCC2)cc1", "Potency": "inactive"}, {"smiles": "C[C@@H]1O[C@@H](OC[C@H]2O[C@@H](OCc3ccccc3)[C@H](O)[C@@H](O)[C@@H]2O)[C@H](O)[C@H](O)[C@H]1O", "Potency": "inactive"}, {"smiles": "CC(=O)O[C@@H]1C=C2[C@H](CC[C@@]3(C)[C@@]2(O)CC[C@H]2Cc4c([nH]c5ccccc45)[C@@]23C)O[C@@H]1C(C)(C)O", "Potency": "inactive"}, {"smiles": "Cc1cc(Cn2cnc3c2CC(C(=O)O)N(C(=O)C(c2ccccc2)c2ccccc2)C3)ccc1N(C)C", "note": "(stereo unspecified)", "Potency": "inactive"}]}, {"tested_on": "HeLa", "assay": "Primary qHTS to identify gynecologic anti-cancer compounds using libraries of approved drugs and bioactive compounds (AID 1345084)", "conditions": "Gynecologic cancer cell panel viability, ATPlite luminescence, 48 h; series mostly up to 57.5 µM", "how_it_was_run": "as §1", "values": [{"smiles": "COc1cccc(Cn2ncc3c4sc(S(C)=O)cc4n(C)c3c2=O)c1", "note": "(stereo unspecified)", "Potency": "inactive"}, {"smiles": "CC(C)CC(=O)O[C@@H]1O[C@H](CO)[C@@H](O[C@H]2O[C@H](C)[C@@H](N[C@H]3C=C(CO)[C@@H](O[C@H]4O[C@H](CO)[C@@H](O[C@H]5O[C@H](CO)[C@@H](O[C@H]6O[C@H](CO)[C@@H](O)[C@H](O)[C@H]6O)[C@H](O)[C@H]5O)[C@H](O)[C@H]4O)[C@H](O)[C@H]3O)[C@H](O)[C@H]2O)[C@H](O)[C@H]1O", "activity change, negative = cytotoxicity": "-0.344% [at 11.6 µM] (inactive)"}, {"smiles": "COc1ccc(C2COc3cc(O)ccc3C2)c(O)c1OC", "note": "(stereo unspecified)", "Potency": "inactive"}, {"smiles": "CCN1CCN(C(=O)N[C@@H](C(=O)N[C@@H]2C(=O)N3[C@@H]2SC(C)(C)[C@@H]3C(=O)O)c2ccccc2)C(=O)C1=O", "Potency": "inactive"}, {"smiles": "COc1ccc(/C=C/C(N)=O)cc1OC", "Potency": "inactive"}, {"smiles": "N[C@@H](CC(=O)Nc1ccc(Oc2cc(F)c(F)cc2Br)cc1)C(=O)O", "Potency": "inactive"}, {"smiles": "COc1cc(O)cc2c1C(=O)OC(C)C2", "note": "(stereo unspecified)", "Potency": "inactive"}, {"smiles": "COc1cc(/C=C/C(=O)O[C@@H]2C[C@](O)(C(=O)O)C[C@@H](O)[C@H]2O)ccc1O", "Potency": "inactive"}, {"smiles": "Cc1cn(C[C@H](N)C(=O)O)c(=O)n(Cc2ccsc2C(=O)O)c1=O", "Potency": "inactive"}, {"smiles": "CC(O)C1CCC2C3CCC4CC(OC5OC(C(=O)O)C(O)C(O)C5O)CCC4(C)C3CCC12C", "note": "(stereo unspecified)", "Potency": "inactive"}, {"smiles": "C/C=C1/[C@H](O[C@@H]2O[C@H](CO)[C@@H](O)[C@H](O)[C@H]2O)OC=C2C(=O)O[C@@H]3C[C@@H](C(C)CO)[C@H](COC(=O)C[C@H]21)[C@H]3C", "note": "(stereo partly specified)", "Potency": "inactive"}, {"smiles": "COc1ccc(NC(=O)c2ccc(-c3ccc(C(N)=O)cc3C)cc2)cc1N1CCN(C)CC1", "Potency": "inactive"}, {"smiles": "Cc1cccc(-c2nn3c(c2-c2ccnc4ccc(C(N)=O)cc24)CCC3)n1", "Potency": "inactive"}, {"smiles": "CC1(C)CC[C@]2(C(=O)OC3OC(CO)C(O)C(O)C3O)CC[C@]3(C)C(=CCC4[C@@]5(C)C[C@@H](O)[C@H](OC6OC(C(=O)O)C(O)C(O)C6O)C(C)(C)C5CC[C@]43C)[C@@H]2C1", "note": "(stereo partly specified)", "activity change, negative = cytotoxicity": "5.76% [at 11.6 µM] (inactive)"}, {"smiles": "O=C(NCC(=O)N1CCCC1)Nc1ccc2ccccc2c1", "Potency": "inactive"}, {"smiles": "O=C(c1c2ccccc2cc2ccccc12)N1CCC(N2CCC[C@@H](C(=O)N3CCOCC3)C2)CC1", "Potency": "inactive"}, {"smiles": "CC(C)c1ccc2c(c1)C(O)CC1C(C)(CO)CCCC21C", "note": "(stereo unspecified)", "Potency": "inactive"}, {"smiles": "C=CCc1cc(OC)c(OC(C)C(O)c2ccc(O)c(OC)c2)c(OC)c1", "note": "(stereo unspecified)", "Potency": "inactive"}, {"smiles": "COc1cc(O)cc(O[C@@H]2O[C@H](CO)[C@@H](O[C@@H]3OC[C@](O)(CO)[C@H]3O)[C@H](O)[C@H]2O)c1OC", "Potency": "inactive"}, {"smiles": "CC1(C)COC(=O)[C@@H]1O[C@@H]1O[C@H](CO)[C@@H](O)[C@H](O)[C@H]1O", "Potency": "inactive"}, {"smiles": "C[C@@H]1O[C@@H](O[C@H]2[C@@H]3C=CO[C@@H](O[C@@H]4O[C@H](CO)[C@@H](O)[C@H](O)[C@H]4O)[C@@H]3[C@@]3(CO)O[C@@H]23)[C@H](O)[C@H](O)[C@H]1OC(=O)/C=C/c1ccc(O)cc1", "Potency": "inactive"}, {"smiles": "Cc1c(NC(=O)N2CCOCC2)ccc2c1c1ccccc1n2C(C)C", "Potency": "inactive"}, {"smiles": "COC(=O)C1=COC(OC2OC(CO)C(O)C(O)C2O)C2C(COC(=O)/C=C/c3ccc(O)c(O)c3)C(O)C(O)C12", "note": "(stereo unspecified)", "Potency": "inactive"}, {"smiles": "O=C(OC[C@H]1O[C@H](O[C@]2(CO)O[C@H](CO)[C@@H](O)[C@@H]2O)[C@H](O)[C@@H](O)[C@@H]1O)c1ccc(O)cc1", "Potency": "inactive"}, {"smiles": "C=CC(C)(O)C1CC2C3(C)CCCC(C)(C)C3C(O)C(O)C2(C)O1", "note": "(stereo unspecified)", "Potency": "inactive"}]}]}
